The values below come from PubChem BioAssay (EPA / NIEHS).

As usually defined, the AC50 is the concentration at which the activity in the assay is half-maximal.

The subject of assay [1] is Sodium/Iodide Symporter (NIS), SLC5A5 (gene 6528). Put plainly: CPHEA_Stoker_NIS_Inhibition_RAIU: CPHEA's Radioactive Iodide Uptake (RAIU) Assay for Sodium/Iodide Symporter (NIS) Inhibition, Stoker and Laws Labs (AID 2283841). Summed up:
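hNIS-HEK293T-EPA cells incubated 2 h at room temperature with compound (0.001–100 uM, 0.5% DMSO) and 329 pM final 125I in HBSS/10 mM HEPES, pH 7.4. Intracellular 125I counted; normalised to DMSO maximal uptake, triplicate, three biological replicates.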

Assay [2] can be described thus: CPHEA_Stoker_NIS_Cytotoxicity: Cytotoxicity Assessment for CPHEA's Radioactive Iodide Uptake (RAIU) Assay for Sodium/Iodide Symporter (NIS) Inhibition, Stoker and Laws Labs (AID 2283897).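 For AC50: active means loss of ATP signal versus DMSO meaning cytotoxicity.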 Summed up: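 hNIS-HEK293T-EPA cells, human NIS expressed in HEK293T, treated 2 h with chemicals (0.001–100 uM, 0.5% final DMSO). ATP content read by CellTiter-Glo luminescence; loss of signal analysed relative to DMSO.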

Assay [3] has as its system frog Estrogen Receptor (ER2), gene 100174814. Put plainly: ATG_frER2_XSP2: Attagene TRANS-FACTORIAL Multi-Species (XSP2) HepG2 Assay for frog Estrogen Receptor (ER2) (AID 2283828). Summed up:
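Human liver HepG2, transient MRTU transfection (TRANS format, exogenous NR–Gal4). 24 h cpd exposure. Total RNA → RT → PCR → FAM label → HpaI cut → CE. Positive direction vs DMSO.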

The target of assay [4] is Peroxisome proliferator-activated receptor gamma (Homo sapiens) (UniProt P37231). Put plainly: ATG_hPPARg_XSP2: Attagene TRANS-FACTORIAL Multi-Species (XSP2) HepG2 Assay for human Peroxisome Proliferator-activated Receptor gamma (PPARg) (AID 2283829).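 Note: actives raise reporter mRNA above DMSO so AC50 reflects PPARg activation.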 The method, boiled down:
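HepG2 cells transiently transfected with multiplexed GAL4-UAS reporter units for chimeric NR-Gal4 receptors, dosed 24 h. Reporter mRNA quantified by RT-PCR, 6-FAM labeling, HpaI digestion and capillary electrophoresis; gain-of-signal fitted against DMSO baseline.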

Assay [5] deals with mouse Peroxisome Proliferator-activated Receptor gamma (PPARg), Pparg (gene 19016) (UniProt P37238). Briefly: ATG_mPPARg_XSP2: Attagene TRANS-FACTORIAL Multi-Species (XSP2) HepG2 Assay for mouse Peroxisome Proliferator-activated Receptor gamma (PPARg) (AID 2283830).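 Note: hits are gains in reporter mRNA above DMSO so AC50 marks activation.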 The method, boiled down:
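HepG2 cells transiently transfected with GAL4-UAS reporter units for chimeric NR-Gal4 proteins including mouse PPARg, exposed 24 h; medium contained 3 nM 6-alpha-fluorotestosterone and 1.5 nM norgestrel. Reporter mRNA quantified by RT-PCR, HpaI digestion and capillary electrophoresis, vs DMSO.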

For assay [6], the target named is zebrafish Thyroid Hormone Receptor alpha (TRa), thraa (gene 30670) (UniProt Q98867). Put plainly: ATG_zfTRa_XSP2: Attagene TRANS-FACTORIAL Multi-Species (XSP1) HepG2 Assay for zebrafish Thyroid Hormone Receptor alpha (TRa) (AID 2283832).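 Note: actives raise zebrafish TRa-Gal4 reporter transcript above DMSO baseline.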 Summed up: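 Chimeric receptor-Gal4 activity was assessed in transfected human liver HepG2 cells 24 h after dosing, using reporter transcript levels detected by RT-PCR and capillary electrophoresis. DMSO served as baseline.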
Sequence of zebrafish Thyroid Hormone Receptor alpha (TRa), thraa (gene 30670) (Q98867 whole entry, looked up, the tested form may be a part): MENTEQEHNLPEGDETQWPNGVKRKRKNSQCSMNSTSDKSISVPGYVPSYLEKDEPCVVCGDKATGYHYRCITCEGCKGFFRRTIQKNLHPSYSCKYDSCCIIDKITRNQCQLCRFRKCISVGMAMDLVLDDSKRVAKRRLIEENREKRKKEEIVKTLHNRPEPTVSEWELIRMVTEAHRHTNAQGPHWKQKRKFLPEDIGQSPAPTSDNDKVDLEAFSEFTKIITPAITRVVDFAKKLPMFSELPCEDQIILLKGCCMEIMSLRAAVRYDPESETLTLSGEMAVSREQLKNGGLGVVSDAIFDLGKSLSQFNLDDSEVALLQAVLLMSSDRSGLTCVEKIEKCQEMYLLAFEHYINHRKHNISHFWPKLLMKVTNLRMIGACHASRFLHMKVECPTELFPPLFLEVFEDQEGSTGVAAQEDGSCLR

Assay [7] has as its system turtle Thyroid Hormone Receptor, alpha (TRa), gene 101949057. Briefly: ATG_trTRa_XSP2: Attagene TRANS-FACTORIAL Multi-Species (XSP1) HepG2 Assay for turtle Thyroid Hormone Receptor, alpha (TRa) (AID 2283834).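 Note: hits raise reporter mRNA over the DMSO baseline so AC50 marks activators.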 Summed up: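 HepG2 cells transiently transfected with multiplexed GAL4-UAS reporter units expressing chimeric NR-Gal4 proteins were dosed for 24 hours. Reporter mRNA was quantified by RT-PCR with 6-FAM labelling and capillary electrophoresis, gain of signal scored against DMSO.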

Assay [8] concerns the target frog Thyroid hormone Receptor alpha (TRa), thra-a (gene 397942) (UniProt P15204). Put plainly: ATG_frTRa_XSP2: Attagene TRANS-FACTORIAL Multi-Species (XSP2) HepG2 Assay for frog Thyroid hormone Receptor alpha (TRa) (AID 2283839). The method, boiled down: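 HepG2 cells transiently transfected with multiplexed GAL4-UAS reporter units expressing chimeric frog TRα-Gal4; reporter mRNA read 24 h after dosing by RT-PCR, FAM-labelled primer extension, HpaI digest and capillary electrophoresis. Gain of signal fitted versus DMSO.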

Assay [9] deals with human Thyroid hormone Receptor beta (TRb), THRB (gene 7068) (UniProt P10828). Put plainly: ATG_hTRb_XSP2: Attagene TRANS-FACTORIAL Multi-Species (XSP2) HepG2 Assay for human Thyroid hormone Receptor beta (TRb) (AID 2283840).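 Note: actives raise reporter mRNA so potency reflects agonist-like gain of signal.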 The method, boiled down:
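HepG2 cells were transiently transfected with GAL4-UAS multiplexed reporter units expressing chimeric NR-Gal4 proteins, dosed 24 h; reporter mRNA was quantified by RT-PCR, fluorescent labeling, HpaI digestion and capillary electrophoresis, fitted for gain of signal versus DMSO.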

A short description of assay [10]: CEETOX_H295R_11DCORT_noMTC: CeeTox H295R High-throughput Steroidogenesis Assay for 11-Deoxycortisol (11DCORT), maximum tolerated concentration (MTC) filtered results only (AID 2283911; active = hit-call score of the fitted dose curve at least 0.9, where 1 is the maximum; inactive = score below 0.9). The conditions noted are these: actives raise or lower the signal. Summed up:
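HPLC-MS/MS read-out of 11-deoxycortisol after MTBE extraction of H295R medium. Cells: forskolin 10 uM pre-stimulation 48 h, chemical 48 h, 0.1% DMSO final. Bidirectional fit vs DMSO baseline; no MTC filtering.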

The nature of assay [11]: CEETOX_H295R_OHPREG_noMTC: CeeTox H295R High-throughput Steroidogenesis Assay for OH-Pregnenolone (OHPREG), maximum tolerated concentration (MTC) filtered results only (AID 2283912; active = hit-call score of the fitted dose curve at least 0.9, where 1 is the maximum; inactive = score below 0.9). The conditions noted are these: actives raise or lower the signal. The method, boiled down: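 H295R human adrenal cells, forskolin-prestimulated (10 uM, 48 h), then exposed to test chemical in 0.1% DMSO for 48 h. 17alpha-hydroxypregnenolone in medium measured by HPLC-MS/MS after MTBE extraction; bidirectional fit versus DMSO, concentrations not MTC-filtered.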

A short description of assay [12]: CEETOX_H295R_OHPROG_noMTC: CeeTox H295R High-throughput Steroidogenesis Assay for OH-Progesterone (OHPROG), maximum tolerated concentration (MTC) filtered results only (AID 2283914; active = hit-call score of the fitted dose curve at least 0.9, where 1 is the maximum; inactive = score below 0.9). The conditions noted are these: actives raise or lower the signal. The method, boiled down: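 H295R human adrenal cells prestimulated 48 h with 10 uM forskolin, then exposed 48 h to test chemical (0.1% DMSO final). Medium 17alpha-hydroxyprogesterone extracted with MTBE, quantified by HPLC-MS/MS; bidirectional fit versus DMSO, concentrations not MTC-filtered.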

Assay [13] can be described thus: CEETOX_H295R_CORTISOL_noMTC: CeeTox H295R High-throughput Steroidogenesis Assay for Cortisol, maximum tolerated concentration (MTC) filtered results only (AID 2283916; active = hit-call score of the fitted dose curve at least 0.9, where 1 is the maximum; inactive = score below 0.9). The conditions noted are these: actives raise or lower the signal. Summed up:
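H295R adrenal cells were pre-stimulated 48 h with 10 uM forskolin, then exposed 48 h to test chemical in 0.1% DMSO. Medium cortisol was measured by MTBE extraction and HPLC-MS/MS; bidirectional fit versus DMSO, concentrations not MTC-filtered.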

Assay [14] is described as follows: CEETOX_H295R_CORTIC_noMTC: CeeTox H295R High-throughput Steroidogenesis Assay for Corticosterone (CORTIC), maximum tolerated concentration (MTC) filtered results only (AID 2283917; active = hit-call score of the fitted dose curve at least 0.9, where 1 is the maximum; inactive = score below 0.9). The conditions noted are these: actives raise or lower the signal. The method, boiled down:
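H295R, 10 uM forskolin prestim 48 h → test chem (0.1% DMSO final) 48 h → media MTBE extraction → HPLC-MS/MS corticosterone. Bidirectional fit vs DMSO baseline; no MTT-based MTC filtering.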

A short description of assay [15]: CEETOX_H295R_DOC_noMTC: CeeTox H295R High-throughput Steroidogenesis Assay for DOC, maximum tolerated concentration (MTC) filtered results only (AID 2283918; active = hit-call score of the fitted dose curve at least 0.9, where 1 is the maximum; inactive = score below 0.9). The conditions noted are these: actives raise or lower the signal. Summed up:
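H295R cells prestimulated 48 h with 10 uM forskolin, then exposed 48 h to test chemical (0.1% DMSO final). Medium 11-deoxycorticosterone extracted with MTBE, quantified by HPLC-MS/MS; bidirectional fit versus DMSO, concentrations not MTC-filtered.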

Assay [16] addresses Nuclear receptor subfamily 1 group I member 2 (Mus musculus) (UniProt O54915). Briefly: ATG_mPXR_XSP2: Attagene TRANS-FACTORIAL Multi-Species (XSP1) HepG2 Assay for mouse Pregnane X Receptor (PXR) (AID 2283831). Summed up:
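HepG2 cells transiently transfected with GAL4-UAS reporter units expressing chimeric NR-GAL4 proteins; reporter mRNA measured 24 h after dosing by RT-PCR with 6-FAM labelling and capillary electrophoresis, gain of signal relative to DMSO.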

Assay [17] concerns zebrafish Peroxisome Proliferator-activated Receptor gamma (PPARg), gene 557037. Briefly: ATG_zfPPARg_XSP2: Attagene TRANS-FACTORIAL Multi-Species (XSP2) HepG2 Assay for zebrafish Peroxisome Proliferator-activated Receptor gamma (PPARg) (AID 2283833).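 Note: actives increase reporter signal over DMSO so AC50 reflects activation.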 Summed up: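 HepG2 cells transiently transfected with GAL4-UAS reporter units expressing a zebrafish PPARg–GAL4 chimera; compound exposure 24 h. Reporter mRNA quantified by RT-PCR with fluorescent labelling and capillary electrophoresis; gain of signal fitted relative to DMSO baseline.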

The target in assay [18] is human Thyroid hormone Receptor alpha (TRa), THRA (gene 7067) (UniProt P10827). Briefly: ATG_hTRa_XSP2: Attagene TRANS-FACTORIAL Multi-Species (XSP2) HepG2 Assay for human Thyroid hormone Receptor alpha (TRa) (AID 2283838). The method, boiled down: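 HepG2 cells transiently transfected with multiplexed GAL4-UAS reporter units and exogenous NR-GAL4 chimeras; 24 h chemical exposure with 3 nM 6-alpha-fluorotestosterone and 1.5 nM norgestrel present. Reporter mRNA measured by RT-PCR, FAM labelling, HpaI digestion, capillary electrophoresis; gain-of-signal versus DMSO.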
Sequence of human Thyroid hormone Receptor alpha (TRa), THRA (gene 7067) (P10827 whole entry, looked up, the tested form may be a part): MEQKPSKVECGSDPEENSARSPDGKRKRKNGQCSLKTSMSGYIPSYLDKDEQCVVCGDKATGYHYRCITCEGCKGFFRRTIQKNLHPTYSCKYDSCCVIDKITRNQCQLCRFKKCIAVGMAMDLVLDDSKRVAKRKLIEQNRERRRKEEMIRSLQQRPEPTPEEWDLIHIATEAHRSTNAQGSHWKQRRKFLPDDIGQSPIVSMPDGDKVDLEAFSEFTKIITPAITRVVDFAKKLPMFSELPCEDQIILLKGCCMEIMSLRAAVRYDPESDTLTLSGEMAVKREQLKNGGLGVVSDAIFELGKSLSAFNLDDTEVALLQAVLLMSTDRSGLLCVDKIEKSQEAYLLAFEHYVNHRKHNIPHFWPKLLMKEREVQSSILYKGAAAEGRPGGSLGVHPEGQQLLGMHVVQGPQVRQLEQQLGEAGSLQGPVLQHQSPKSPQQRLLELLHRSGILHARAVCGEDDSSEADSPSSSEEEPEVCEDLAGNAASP

The target of assay [19] is zebrafish Thyroid Hormone Receptor beta (TRb), thrb (gene 30607) (UniProt Q9PVE4). Put plainly: ATG_zfTRb_XSP2: Attagene TRANS-FACTORIAL Multi-Species (XSP1) HepG2 Assay for zebrafish Thyroid Hormone Receptor beta (TRb) (AID 2283836). Summed up:
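Fluorescence of labelled reporter cDNA fragments, separated by capillary electrophoresis, gives mRNA induction from exogenous NR-Gal4 chimeras in transiently transfected HepG2 cells after 24 h dosing; 3 nM 6-alpha-fluorotestosterone and 1.5 nM norgestrel included in the run.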

Records with an inconclusive call do not appear. Active and inactive are the calls of the source. Rule for the calls, unless noted: active = hit-call score of the fitted dose curve at least 0.9, where 1 is the maximum; inconclusive = response in the unintended direction; inactive = score below 0.9.

Sequence of human Thyroid hormone Receptor beta (TRb), THRB (gene 7068) (P10828 whole entry, looked up, the tested form may be a part): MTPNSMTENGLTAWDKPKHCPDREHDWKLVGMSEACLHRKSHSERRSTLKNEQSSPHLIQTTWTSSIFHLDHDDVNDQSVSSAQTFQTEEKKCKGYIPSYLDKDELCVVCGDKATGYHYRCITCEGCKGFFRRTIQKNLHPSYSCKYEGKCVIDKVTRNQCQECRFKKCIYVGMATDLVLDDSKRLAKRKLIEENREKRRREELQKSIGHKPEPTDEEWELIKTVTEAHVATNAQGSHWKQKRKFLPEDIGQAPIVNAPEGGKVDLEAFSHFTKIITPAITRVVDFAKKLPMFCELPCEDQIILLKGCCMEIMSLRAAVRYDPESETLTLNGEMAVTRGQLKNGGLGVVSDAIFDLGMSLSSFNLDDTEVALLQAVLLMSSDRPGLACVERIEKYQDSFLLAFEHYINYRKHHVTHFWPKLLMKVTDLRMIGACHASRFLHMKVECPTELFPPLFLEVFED
Sequence of frog Thyroid hormone Receptor alpha (TRa), thra-a (gene 397942) (P15204 whole entry, looked up, the tested form may be a part): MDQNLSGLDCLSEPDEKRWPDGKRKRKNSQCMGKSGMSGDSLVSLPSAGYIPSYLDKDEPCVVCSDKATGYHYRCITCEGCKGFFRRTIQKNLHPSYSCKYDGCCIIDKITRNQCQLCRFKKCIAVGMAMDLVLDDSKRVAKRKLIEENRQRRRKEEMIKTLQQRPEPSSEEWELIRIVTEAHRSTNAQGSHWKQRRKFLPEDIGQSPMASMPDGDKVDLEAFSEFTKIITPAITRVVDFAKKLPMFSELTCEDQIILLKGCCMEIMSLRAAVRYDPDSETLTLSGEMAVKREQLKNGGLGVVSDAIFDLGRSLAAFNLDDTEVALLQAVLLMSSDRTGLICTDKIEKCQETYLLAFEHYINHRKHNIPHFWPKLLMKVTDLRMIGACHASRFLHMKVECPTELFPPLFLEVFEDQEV
Sequence of mouse Peroxisome Proliferator-activated Receptor gamma (PPARg), Pparg (gene 19016) (P37238 whole entry, looked up, the tested form may be a part): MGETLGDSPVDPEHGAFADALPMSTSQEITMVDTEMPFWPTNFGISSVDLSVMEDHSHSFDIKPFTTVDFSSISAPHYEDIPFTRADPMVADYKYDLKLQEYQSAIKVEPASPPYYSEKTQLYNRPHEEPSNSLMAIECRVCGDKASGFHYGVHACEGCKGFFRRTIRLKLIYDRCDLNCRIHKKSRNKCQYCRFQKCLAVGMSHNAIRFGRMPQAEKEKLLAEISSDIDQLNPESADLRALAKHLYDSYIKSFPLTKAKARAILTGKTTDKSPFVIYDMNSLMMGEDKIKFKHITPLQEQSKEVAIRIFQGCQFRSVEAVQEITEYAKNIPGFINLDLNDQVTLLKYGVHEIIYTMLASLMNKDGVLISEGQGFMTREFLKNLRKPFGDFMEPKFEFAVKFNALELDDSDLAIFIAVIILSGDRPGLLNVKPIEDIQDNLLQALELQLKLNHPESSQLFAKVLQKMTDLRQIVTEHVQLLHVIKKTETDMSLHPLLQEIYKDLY
Sequence of Peroxisome proliferator-activated receptor gamma (Homo sapiens) (P37231 whole entry, looked up, the tested form may be a part): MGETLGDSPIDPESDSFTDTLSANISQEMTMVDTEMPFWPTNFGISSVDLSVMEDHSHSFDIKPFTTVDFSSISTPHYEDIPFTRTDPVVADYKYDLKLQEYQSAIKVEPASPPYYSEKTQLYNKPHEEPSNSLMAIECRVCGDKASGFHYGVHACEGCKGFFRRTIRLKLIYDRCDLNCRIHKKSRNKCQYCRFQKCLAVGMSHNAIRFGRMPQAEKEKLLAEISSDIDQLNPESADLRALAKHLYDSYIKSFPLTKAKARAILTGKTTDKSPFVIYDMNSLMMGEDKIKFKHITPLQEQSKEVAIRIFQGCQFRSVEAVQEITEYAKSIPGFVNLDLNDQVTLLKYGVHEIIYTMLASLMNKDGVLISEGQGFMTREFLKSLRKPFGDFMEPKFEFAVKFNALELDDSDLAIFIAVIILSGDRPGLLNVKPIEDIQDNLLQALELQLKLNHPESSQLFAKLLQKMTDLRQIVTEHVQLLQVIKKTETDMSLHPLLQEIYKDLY
Sequence of zebrafish Thyroid Hormone Receptor beta (TRb), thrb (gene 30607) (Q9PVE4 whole entry, looked up, the tested form may be a part): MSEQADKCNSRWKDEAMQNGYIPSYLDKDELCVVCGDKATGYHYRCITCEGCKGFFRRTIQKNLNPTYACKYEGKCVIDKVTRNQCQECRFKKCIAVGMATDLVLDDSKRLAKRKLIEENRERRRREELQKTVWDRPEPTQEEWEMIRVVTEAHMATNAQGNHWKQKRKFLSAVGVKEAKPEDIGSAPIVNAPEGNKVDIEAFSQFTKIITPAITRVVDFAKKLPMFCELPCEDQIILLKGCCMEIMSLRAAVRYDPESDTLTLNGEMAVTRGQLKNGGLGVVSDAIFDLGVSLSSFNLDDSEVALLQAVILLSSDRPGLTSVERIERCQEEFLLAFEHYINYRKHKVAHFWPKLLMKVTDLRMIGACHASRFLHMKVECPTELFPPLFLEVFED
Sequence of Nuclear receptor subfamily 1 group I member 2 (Mus musculus) (O54915 whole entry, looked up, the tested form may be a part): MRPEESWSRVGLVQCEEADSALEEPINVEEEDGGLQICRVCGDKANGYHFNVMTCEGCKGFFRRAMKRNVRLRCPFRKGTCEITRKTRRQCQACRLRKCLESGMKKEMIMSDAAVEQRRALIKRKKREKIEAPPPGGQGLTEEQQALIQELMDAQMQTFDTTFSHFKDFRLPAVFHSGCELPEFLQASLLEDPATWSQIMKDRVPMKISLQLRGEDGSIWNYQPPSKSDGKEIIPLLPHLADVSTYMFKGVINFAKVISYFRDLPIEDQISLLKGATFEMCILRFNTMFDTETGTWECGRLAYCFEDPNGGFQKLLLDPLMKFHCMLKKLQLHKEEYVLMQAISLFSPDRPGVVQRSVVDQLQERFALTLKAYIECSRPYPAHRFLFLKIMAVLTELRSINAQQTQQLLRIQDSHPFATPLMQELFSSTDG

Regarding `CCCCCOC(=O)COc1cc(N2C(=O)C3=C(CCCC3)C2=O)c(F)cc1Cl`, the outcome in [1] and in [2] was inactive.

For the compound `CC(C)CCCCCCc1ccc(O)cc1`, in assay [3], the AC50 was 1.19 µM (active). Moreover, the compound was classed as inactive in assay [4], in assay [5], in assay [6], in [7], in assay [8] and in [9]. Further, the outcome in [1] and in assay [2] was inactive.

As for `O=C(O)c1ccccc1`, the outcome in assay [1] and in assay [2] was inactive.

Turning to `COC(=O)c1ccccc1C(=O)O`, the compound was classed as inactive in [10], in assay [11], in assay [12], in assay [13], in assay [14] and in [15].

With `CC1(C)C(C=C(Cl)Cl)C1C(=O)OCc1cccc(Oc2ccccc2)c1` (stereo not drawn), the half-maximal activity concentration (AC50) in assay [3] is 34.8 µM (active); in assay [16] it was 3.06 µM (active); in assay [9] it was 100 µM (active). Also, the outcome in assay [6], in assay [17], in assay [7], in assay [18] and in assay [8] was inactive.

For the compound `CCCN(CCC)C(=O)SCC`, the result in assay [1] and in assay [2] was inactive.

Turning to `CC(=O)[C@H]1CC[C@H]2[C@@H]3CCC4=CC(=O)CC[C@]4(C)[C@H]3CC[C@]12C`, the concentration at half-maximal activity (AC50) in assay [1] is 84.4 µM (active); in [2] it was 9.92 µM (active).

For the compound `c1ccc(Nc2ccccc2)cc1`, the result in [1] and in assay [2] was inactive.

Turning to `O=C(c1ccc(O)cc1O)c1ccc(O)cc1O`, in assay [3], the AC50 was 2.72 µM (active). The compound was called inactive in [4], in assay [5], in [7], in [19], in [8] and in assay [9].

`C#CCOC(=O)[C@@H](C)Oc1ccc(Oc2ncc(Cl)cc2F)cc1`: the result in assay [1] and in assay [2] was inactive.

On to `CCOC(=O)C(C)Oc1ccc(Oc2cnc3cc(Cl)ccc3n2)cc1` (stereo not drawn), for which the outcome in assay [1] and in assay [2] was inactive.

Regarding `Cc1nn(C)c(Oc2ccccc2)c1C=NOCc1ccc(C(=O)OC(C)(C)C)cc1`, the outcome in assay [1] and in assay [2] was inactive.

For `S=C(S)NCCNC(=S)S.[Mn+2].[S-]C([S-])=NCCN=C([S-])[S-].[Zn+2]`, the result in assay [1] and in assay [2] was inactive.
